According to PubChem BioAssay AID449748 (Broad Institute, 2010):
Screen size: about 2,200 compounds; about 2,200 (100%) were called active. The set was probably picked from earlier hits. Some of the results follow. Results with a measured potency or affinity are listed apart. Inconclusive results are not listed. Values without a mark were called inactive. How the calls were made is not given here.

Assay: PubChem AID 449748
Conditions: cancer stem cell-like cells viability, luminescence; series mostly up to 19.5 µM; activity change, negative = inhibition: at the top concentration

SMILES | activity change, negative = inhibition
CSc1ccccc1C(=O)Nc1cc(C)ccc1C | 31.1%
